Common to all, as to assay: DAPPL (digital affinity profiling via proximity ligation, sequencing); 10 mM Tris-HCl pH 7.5, 50 mM NaCl, 1 mM DTT, 4% glycerol, room temperature, 30 min; GST-TFs on glutathione beads, 16-mer random dsDNA library, 0.1% formaldehyde crosslink after washing; high values mean tight binding
Test [1] has as its target T1, FEV (Homo sapiens, UniProt Q99581 1-238).
T1 sequence: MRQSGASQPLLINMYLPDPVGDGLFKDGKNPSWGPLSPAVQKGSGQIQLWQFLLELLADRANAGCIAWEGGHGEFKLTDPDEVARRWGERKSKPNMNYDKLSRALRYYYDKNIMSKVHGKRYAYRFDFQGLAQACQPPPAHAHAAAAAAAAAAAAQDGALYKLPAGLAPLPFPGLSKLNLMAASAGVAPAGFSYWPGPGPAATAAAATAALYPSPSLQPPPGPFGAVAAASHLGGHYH
Conditions: protein: recombinant; tags: N-terminal GST; dsDNA, one strand shown. In a few lines: (§1)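 GST fusions of human transcription factors were expressed in yeast and captured with glutathione beads. Once given DNA barcodes and pooled alongside a tag-only sample, they were incubated for 30 min at room temperature with 200 nmole of a random double-stranded 16-mer DNA library in Tris/NaCl/DTT/glycerol buffer, then washed, crosslinked (0.1% formaldehyde), proximity-ligated, PCR-amplified and sequenced on an Illumina NextSeq500. The binding signal of each hexamer is its read frequency for a factor divided by its frequency for the tag-only sample.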

In test [2] the target is ETV5 (Homo sapiens, UniProt P41161 1-510). The note with it: protein: recombinant; tags: N-terminal GST; dsDNA, one strand shown. The method in brief:
as §1

For test [3], the target named is HSF1 (Homo sapiens, UniProt Q00613 1-529). Conditions: protein: recombinant; tags: N-terminal GST; chain copies: 3; dsDNA, one strand shown. The method in brief: as §1
Sequence of HSF1 (Q00613 whole entry): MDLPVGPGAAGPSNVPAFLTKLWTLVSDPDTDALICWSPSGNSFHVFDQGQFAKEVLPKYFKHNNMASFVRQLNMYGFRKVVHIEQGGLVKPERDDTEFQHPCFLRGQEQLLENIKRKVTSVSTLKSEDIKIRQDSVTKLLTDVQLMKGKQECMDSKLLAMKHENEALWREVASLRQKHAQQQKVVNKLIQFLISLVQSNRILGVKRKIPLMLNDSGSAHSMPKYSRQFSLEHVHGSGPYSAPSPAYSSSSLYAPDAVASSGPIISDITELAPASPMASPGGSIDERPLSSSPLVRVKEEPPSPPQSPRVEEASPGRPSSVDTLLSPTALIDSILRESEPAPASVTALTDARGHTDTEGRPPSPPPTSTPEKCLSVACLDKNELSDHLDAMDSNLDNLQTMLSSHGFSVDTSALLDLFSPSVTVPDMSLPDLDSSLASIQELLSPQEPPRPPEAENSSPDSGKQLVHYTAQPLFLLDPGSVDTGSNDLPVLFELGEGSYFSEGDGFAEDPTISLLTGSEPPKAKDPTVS
In test [4] the target is T2, SPIC (Homo sapiens, UniProt Q8N5J4 1-248).
T2 sequence: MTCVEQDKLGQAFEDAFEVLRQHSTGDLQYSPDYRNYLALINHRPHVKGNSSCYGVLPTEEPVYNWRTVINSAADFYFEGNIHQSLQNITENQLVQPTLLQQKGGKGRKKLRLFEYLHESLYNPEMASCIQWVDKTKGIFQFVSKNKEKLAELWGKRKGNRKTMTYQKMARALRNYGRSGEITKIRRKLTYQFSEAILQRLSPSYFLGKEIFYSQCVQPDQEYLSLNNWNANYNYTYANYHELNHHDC
Conditions: protein: recombinant; tags: N-terminal GST; dsDNA, one strand shown. In a few lines:
as §1

In test [5] the target is ELF4 (Homo sapiens, UniProt Q99607 1-663). Conditions: protein: recombinant; tags: N-terminal GST; dsDNA, one strand shown. The method in brief:
as §1

The target in test [6] is T3, ELK4 (Homo sapiens, UniProt P28324-2 1-405).
T3 sequence: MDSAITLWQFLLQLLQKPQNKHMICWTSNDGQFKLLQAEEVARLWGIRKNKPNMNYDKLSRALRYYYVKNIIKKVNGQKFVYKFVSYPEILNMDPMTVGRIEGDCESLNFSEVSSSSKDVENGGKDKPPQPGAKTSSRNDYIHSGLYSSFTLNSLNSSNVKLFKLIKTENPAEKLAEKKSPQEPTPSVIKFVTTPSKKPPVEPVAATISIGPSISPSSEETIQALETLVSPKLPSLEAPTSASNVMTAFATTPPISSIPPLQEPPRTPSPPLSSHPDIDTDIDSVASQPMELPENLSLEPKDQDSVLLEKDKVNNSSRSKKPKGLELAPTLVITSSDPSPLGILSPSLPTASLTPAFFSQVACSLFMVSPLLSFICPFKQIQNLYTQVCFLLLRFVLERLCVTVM
Conditions: protein: recombinant; tags: N-terminal GST; dsDNA, one strand shown. In a few lines: as §1

The target of test [7] is T4, ETV2 (Homo sapiens, UniProt O00321 1-342).
T4 sequence: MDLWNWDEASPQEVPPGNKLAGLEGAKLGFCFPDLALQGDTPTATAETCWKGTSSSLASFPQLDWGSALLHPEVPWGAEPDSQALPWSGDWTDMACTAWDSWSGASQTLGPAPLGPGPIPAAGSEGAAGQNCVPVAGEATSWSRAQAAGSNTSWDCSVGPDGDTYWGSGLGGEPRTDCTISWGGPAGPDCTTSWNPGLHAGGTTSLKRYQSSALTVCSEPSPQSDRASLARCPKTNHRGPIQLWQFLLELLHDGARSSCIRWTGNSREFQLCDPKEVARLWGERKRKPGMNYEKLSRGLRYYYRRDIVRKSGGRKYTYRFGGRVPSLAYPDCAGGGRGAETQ
The note with it: protein: recombinant; tags: N-terminal GST; dsDNA, one strand shown. In a few lines:
as §1

The target in test [8] is T5, ELF3 (Homo sapiens, UniProt P78545 1-371).
T5 sequence: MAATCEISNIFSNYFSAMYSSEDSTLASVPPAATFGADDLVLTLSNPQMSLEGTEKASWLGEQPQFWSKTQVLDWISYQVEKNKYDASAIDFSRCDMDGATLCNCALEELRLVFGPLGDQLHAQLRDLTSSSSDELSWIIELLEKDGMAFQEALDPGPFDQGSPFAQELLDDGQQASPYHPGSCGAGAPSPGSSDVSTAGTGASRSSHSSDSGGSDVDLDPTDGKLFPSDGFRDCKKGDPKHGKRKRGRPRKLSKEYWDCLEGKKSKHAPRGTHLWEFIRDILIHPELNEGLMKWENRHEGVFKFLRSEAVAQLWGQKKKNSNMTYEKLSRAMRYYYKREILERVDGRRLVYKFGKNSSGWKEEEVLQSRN
Conditions: protein: recombinant; tags: N-terminal GST; dsDNA, one strand shown. The method in brief:
as §1

In test [9] the target is CRX (Homo sapiens, UniProt O43186 1-299). The note with it: protein: recombinant; tags: N-terminal GST; dsDNA, one strand shown. In a few lines: as §1
Sequence of CRX (O43186 whole entry): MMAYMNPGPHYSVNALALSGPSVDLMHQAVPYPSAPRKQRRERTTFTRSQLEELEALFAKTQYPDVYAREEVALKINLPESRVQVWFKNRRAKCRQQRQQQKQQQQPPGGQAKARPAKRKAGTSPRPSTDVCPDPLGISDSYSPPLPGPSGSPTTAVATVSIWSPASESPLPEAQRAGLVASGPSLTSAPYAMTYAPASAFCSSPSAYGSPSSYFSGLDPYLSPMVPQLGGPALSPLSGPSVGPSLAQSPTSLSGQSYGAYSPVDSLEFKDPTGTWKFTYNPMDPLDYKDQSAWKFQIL
Test [10] addresses ETV1 (Homo sapiens, UniProt P50549 1-477). The note with it: protein: recombinant; tags: N-terminal GST; dsDNA, one strand shown. The method in brief: as §1
For test [11], the target named is T6, ERF (Homo sapiens, UniProt P50548 1-548).
T6 sequence: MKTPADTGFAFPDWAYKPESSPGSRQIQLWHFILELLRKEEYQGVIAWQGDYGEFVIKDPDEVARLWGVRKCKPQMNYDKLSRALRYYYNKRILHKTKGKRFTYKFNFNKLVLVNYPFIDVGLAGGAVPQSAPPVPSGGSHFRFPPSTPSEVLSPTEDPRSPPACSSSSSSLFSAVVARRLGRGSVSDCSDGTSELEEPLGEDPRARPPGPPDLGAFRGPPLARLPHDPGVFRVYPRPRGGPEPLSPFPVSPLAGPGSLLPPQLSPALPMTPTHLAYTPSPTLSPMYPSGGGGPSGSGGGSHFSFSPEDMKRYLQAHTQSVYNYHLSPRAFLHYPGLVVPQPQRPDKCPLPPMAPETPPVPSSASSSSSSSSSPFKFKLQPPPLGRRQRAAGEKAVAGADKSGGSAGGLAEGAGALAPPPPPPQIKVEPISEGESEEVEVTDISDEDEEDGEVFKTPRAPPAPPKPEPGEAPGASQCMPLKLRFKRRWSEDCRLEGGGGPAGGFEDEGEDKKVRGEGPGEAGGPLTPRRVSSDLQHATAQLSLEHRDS
The note with it: protein: recombinant; tags: N-terminal GST; dsDNA, one strand shown. In a few lines:
as §1

Test [12] deals with T7, ETV3L (Homo sapiens, UniProt Q6ZN32 1-361).
T7 sequence: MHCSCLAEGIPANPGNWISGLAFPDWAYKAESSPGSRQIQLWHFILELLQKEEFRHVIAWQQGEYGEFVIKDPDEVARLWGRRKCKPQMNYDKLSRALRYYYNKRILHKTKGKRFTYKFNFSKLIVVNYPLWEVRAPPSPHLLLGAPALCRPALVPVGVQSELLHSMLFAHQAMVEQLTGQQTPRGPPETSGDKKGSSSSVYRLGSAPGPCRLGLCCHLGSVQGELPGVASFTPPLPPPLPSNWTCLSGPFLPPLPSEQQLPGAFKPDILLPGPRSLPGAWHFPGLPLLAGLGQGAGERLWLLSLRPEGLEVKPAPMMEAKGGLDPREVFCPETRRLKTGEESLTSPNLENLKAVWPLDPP
Conditions: protein: recombinant; tags: N-terminal GST; dsDNA, one strand shown. The method in brief:
as §1

Test [13] deals with T8, ETS2 (Homo sapiens, UniProt P15036 1-469).
T8 sequence: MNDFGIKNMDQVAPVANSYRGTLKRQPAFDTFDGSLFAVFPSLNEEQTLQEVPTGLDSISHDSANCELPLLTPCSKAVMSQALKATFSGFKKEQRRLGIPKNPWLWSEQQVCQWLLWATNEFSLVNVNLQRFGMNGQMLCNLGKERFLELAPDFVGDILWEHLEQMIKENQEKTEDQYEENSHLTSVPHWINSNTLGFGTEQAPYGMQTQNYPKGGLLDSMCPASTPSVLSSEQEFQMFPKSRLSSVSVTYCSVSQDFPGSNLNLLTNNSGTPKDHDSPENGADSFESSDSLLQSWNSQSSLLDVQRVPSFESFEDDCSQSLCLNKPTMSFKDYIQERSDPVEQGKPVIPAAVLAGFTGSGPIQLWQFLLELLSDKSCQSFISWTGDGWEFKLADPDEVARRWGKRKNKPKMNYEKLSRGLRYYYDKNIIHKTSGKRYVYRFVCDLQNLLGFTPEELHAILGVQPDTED
Conditions: protein: recombinant; tags: N-terminal GST; dsDNA, one strand shown. In a few lines:
as §1

Test [14] deals with T9, SPDEF (Homo sapiens, UniProt O95238 1-335).
T9 sequence: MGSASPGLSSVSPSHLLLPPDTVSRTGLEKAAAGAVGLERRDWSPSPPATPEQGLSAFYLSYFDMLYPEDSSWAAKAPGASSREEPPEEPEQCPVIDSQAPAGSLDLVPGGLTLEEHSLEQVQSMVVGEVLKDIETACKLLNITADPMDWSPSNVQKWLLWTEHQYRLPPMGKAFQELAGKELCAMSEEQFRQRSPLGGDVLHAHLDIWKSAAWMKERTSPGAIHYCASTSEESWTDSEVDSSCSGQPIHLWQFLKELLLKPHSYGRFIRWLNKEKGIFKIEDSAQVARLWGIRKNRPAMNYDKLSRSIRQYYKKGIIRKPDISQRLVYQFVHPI
The note with it: protein: recombinant; tags: N-terminal GST; dsDNA, one strand shown. In a few lines:
as §1

Test [15] has as its target T10, ETV7 (Homo sapiens, UniProt Q9Y603 1-341).
T10 sequence: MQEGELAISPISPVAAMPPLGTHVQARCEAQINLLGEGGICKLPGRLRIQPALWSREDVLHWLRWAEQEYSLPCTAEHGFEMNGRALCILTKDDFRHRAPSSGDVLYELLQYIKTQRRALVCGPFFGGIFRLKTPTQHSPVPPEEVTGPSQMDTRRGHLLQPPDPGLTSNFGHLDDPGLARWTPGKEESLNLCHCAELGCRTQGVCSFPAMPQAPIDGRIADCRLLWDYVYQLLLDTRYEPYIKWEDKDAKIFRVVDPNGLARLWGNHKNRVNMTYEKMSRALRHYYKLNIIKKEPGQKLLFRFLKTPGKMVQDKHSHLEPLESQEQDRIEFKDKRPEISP
The note with it: protein: recombinant; tags: N-terminal GST; dsDNA, one strand shown. The method in brief: as §1

In test [16] the target is T11, ELF5 (Homo sapiens, UniProt Q9UKW6-2 1-255).
T11 sequence: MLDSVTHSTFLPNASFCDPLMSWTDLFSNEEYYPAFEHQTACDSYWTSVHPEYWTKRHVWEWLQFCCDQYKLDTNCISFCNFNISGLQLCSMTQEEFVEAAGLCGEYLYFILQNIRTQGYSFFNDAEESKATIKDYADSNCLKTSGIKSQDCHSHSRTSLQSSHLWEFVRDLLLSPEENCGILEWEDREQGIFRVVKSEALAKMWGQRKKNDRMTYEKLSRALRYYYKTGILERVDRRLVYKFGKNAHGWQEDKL
Conditions: protein: recombinant; tags: N-terminal GST; dsDNA, one strand shown. The method in brief:
as §1

For test [17], the target named is T12, ETV3 (Homo sapiens, UniProt P41162-2 1-143).
T12 sequence: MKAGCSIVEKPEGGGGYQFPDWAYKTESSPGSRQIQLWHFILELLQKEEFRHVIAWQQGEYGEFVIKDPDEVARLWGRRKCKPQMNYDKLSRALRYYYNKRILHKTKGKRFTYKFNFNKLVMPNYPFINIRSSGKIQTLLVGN
Conditions: protein: recombinant; tags: N-terminal GST; dsDNA, one strand shown. In a few lines: as §1

For test [18], the target named is ETV6 (Homo sapiens, UniProt P41212 1-452). The note with it: protein: recombinant; tags: N-terminal GST; dsDNA, one strand shown. In a few lines:
as §1

Sequence of ELF4 (Q99607 whole entry): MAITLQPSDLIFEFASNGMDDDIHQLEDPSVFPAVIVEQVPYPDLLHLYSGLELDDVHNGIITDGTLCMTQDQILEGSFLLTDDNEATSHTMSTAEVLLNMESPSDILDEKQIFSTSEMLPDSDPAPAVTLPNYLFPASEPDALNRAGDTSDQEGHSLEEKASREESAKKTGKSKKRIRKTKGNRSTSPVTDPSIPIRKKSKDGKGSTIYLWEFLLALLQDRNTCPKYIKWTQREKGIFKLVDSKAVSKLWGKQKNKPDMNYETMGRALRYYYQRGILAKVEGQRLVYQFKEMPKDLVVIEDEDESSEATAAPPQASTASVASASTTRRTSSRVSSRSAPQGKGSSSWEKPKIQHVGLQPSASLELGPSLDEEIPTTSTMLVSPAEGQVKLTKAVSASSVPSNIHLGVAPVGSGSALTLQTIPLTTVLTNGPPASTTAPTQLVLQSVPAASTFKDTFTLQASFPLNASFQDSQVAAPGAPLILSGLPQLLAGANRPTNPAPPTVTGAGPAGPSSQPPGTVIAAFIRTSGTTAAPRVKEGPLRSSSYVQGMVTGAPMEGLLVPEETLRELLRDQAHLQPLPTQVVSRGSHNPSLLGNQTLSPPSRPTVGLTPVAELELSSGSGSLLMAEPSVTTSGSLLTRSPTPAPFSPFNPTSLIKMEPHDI
Sequence of ETV6 (P41212 whole entry): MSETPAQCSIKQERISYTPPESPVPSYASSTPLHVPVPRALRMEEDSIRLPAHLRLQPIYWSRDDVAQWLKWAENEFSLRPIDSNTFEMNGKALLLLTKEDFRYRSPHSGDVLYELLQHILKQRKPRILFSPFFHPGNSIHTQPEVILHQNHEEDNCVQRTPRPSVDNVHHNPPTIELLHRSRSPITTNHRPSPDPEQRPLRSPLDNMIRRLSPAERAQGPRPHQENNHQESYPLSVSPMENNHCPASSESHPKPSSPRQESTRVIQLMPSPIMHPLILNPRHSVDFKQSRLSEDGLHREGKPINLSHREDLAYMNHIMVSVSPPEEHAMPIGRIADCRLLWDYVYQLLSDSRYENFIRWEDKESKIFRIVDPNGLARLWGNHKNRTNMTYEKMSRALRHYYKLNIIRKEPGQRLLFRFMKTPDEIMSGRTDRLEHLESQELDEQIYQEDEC
Sequence of ETV1 (P50549 whole entry): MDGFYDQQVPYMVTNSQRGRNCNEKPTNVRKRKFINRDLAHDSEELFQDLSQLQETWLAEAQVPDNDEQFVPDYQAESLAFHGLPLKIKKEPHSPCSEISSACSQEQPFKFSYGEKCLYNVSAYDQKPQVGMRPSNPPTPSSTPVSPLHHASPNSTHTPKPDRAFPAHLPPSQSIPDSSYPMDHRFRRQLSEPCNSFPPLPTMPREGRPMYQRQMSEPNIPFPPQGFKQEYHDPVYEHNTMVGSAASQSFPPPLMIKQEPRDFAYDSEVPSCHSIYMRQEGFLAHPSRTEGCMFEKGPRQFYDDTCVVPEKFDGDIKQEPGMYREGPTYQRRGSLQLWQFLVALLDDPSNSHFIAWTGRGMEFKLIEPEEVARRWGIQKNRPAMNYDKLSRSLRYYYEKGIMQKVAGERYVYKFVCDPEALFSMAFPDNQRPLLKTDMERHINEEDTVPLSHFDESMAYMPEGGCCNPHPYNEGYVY
Sequence of ETV5 (P41161 whole entry): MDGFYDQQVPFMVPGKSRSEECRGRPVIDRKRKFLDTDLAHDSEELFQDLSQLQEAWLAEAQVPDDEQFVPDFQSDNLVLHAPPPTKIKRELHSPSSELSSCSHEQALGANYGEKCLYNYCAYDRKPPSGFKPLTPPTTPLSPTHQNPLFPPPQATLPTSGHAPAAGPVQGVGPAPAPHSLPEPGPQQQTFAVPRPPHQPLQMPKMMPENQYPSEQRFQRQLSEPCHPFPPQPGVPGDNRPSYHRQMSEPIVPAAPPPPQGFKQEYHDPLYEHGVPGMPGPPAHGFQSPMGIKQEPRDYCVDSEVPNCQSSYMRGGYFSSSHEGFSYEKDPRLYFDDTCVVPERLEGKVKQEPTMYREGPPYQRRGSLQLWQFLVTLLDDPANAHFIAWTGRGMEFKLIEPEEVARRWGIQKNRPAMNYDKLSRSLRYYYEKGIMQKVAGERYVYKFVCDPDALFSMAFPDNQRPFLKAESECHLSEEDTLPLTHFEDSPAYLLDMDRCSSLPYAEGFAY

ATCGCC: the binding signal in test [1] is 1.24 fold enrichment (6-mer frequency, TF over GST control); in test [2], 1.23 fold enrichment (6-mer frequency, TF over GST control); in test [3], 1.28 fold enrichment (6-mer frequency, TF over GST control); in test [4] it was 1.31 fold enrichment (6-mer frequency, TF over GST control); in test [5] it was 1.24 fold enrichment (6-mer frequency, TF over GST control); in [6] it was 1.28 fold enrichment (6-mer frequency, TF over GST control). For the same sequence, the binding signal in test [7] is 1.2 fold enrichment (6-mer frequency, TF over GST control); in [8], 1.12 fold enrichment (6-mer frequency, TF over GST control); in test [9], 1.4 fold enrichment (6-mer frequency, TF over GST control); in test [10], 1.32 fold enrichment (6-mer frequency, TF over GST control); in test [11] it was 1.27 fold enrichment (6-mer frequency, TF over GST control); in [12] it was 1.32 fold enrichment (6-mer frequency, TF over GST control). In addition, the binding signal in test [13] is 1.3 fold enrichment (6-mer frequency, TF over GST control); in test [14] it was 1.12 fold enrichment (6-mer frequency, TF over GST control); in test [15], 1.03 fold enrichment (6-mer frequency, TF over GST control); in test [16], 1.25 fold enrichment (6-mer frequency, TF over GST control); in [17] it was 1.14 fold enrichment (6-mer frequency, TF over GST control); in test [18] it was 1.28 fold enrichment (6-mer frequency, TF over GST control).

The values are drawn from paper PMC7862700, “An all-to-all approach to the identification of sequence-specific readers for epigenetic DNA modifications on cytosine”.
